# Several values for one entry are separate records, joined by “and”; a condition that tells them apart may be missing. Identical values can stand only once. Inconclusive results are not listed. Values without a mark were called inactive. Activity calls are given as the source filed them. The call rests on the fitted dose curve; in most records, active means well fitted inhibition curve with a large enough effect; inconclusive means small, poorly fitted or top-dose-only effect; inactive means flat fitted curve, though single readings scatter.
# Key:
# Test in all cases: Cytotoxic Profiling of Annotated Libraries Using Quantitative High-Throughput Screening (AID 1296008); further: nearly all actives have a fitted effect of over 60% in size
# Details in all cases: Five cell lines viability, CellTiter-Glo ATP luminescence, 48-72 h; max response: hits give low values
# CRL-7250 = normal cell line; tested on: CRL-7250
# In short: (§1)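 Cells exposed to compounds for 48 or 72 hr at 37 degrees Celsius. Viability read as ATP-coupled luminescence with CellTiter-Glo after 10 min at room temperature.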
# HaCat = tested on: HaCat
# In short: as §1
# KB-3-1 = tested on: KB-3-1
# In short: as §1
# NIH3T3 = tested on: NIH3T3
# In short: as §1
# HEK293 = tested on: HEK293
# In short: as §1
# On the % scale 0 is the no-effect control and ±100 the full control effect; potency means the concentration at half of the fitted maximal effect.
smiles,measurement,setting,value
COC(=O)C1C2CC3c4[nH]c5cc(OC)ccc5c4CCN3CC2CC(OC(=O)c2cc(OC)c(OC)c(OC)c2)C1OC (stereo not given),max response,CRL-7250,-19.7%
same,outcome,HaCat,inactive
same,max response,KB-3-1,3.89%
same,max response,NIH3T3,-9.23%
C[C@](Cc1c[nH]c2ccccc12)(NC(=O)OC1C2CC3CC(C2)CC1C3)C(=O)NC[C@H](NC(=O)CCC(=O)O)c1ccccc1 (stereo not given in full),outcome,CRL-7250,inactive
same,outcome,HaCat,inactive
same,max response,KB-3-1,-2.86%
same,max response,NIH3T3,-5.4%
CS(=O)(=O)N1CCc2c(-c3cnc(N)nc3)nc(N3CCOCC3)nc21,Potency,CRL-7250,0.935 µM (active)
same,Potency,HaCat,1.16 µM (active)
same,Potency,KB-3-1,4.61 µM (active)
same,Potency,NIH3T3,743 nM (active) and 1.84 µM (active)
CCCCCCCN(CC)CCCC(O)c1ccc(NS(C)(=O)=O)cc1 (stereo not given),max response,CRL-7250,0.839%
same,outcome,HaCat,inactive
same,max response,KB-3-1,-6.17%
same,max response,NIH3T3,-1.95%
C=CCNc1c(O)cc2c(O)c1C[C@@H](C)C[C@H](OC)[C@@H](O)[C@@H](C)C=C(C)[C@H](OC(N)=O)[C@@H](OC)C=CC=C(C)C(=O)N2,Potency,CRL-7250,0.0372 µM (active)
same,Potency,HaCat,0.372 µM (active)
same,Potency,KB-3-1,0.0935 µM (active)
same,Potency,NIH3T3,0.59 µM (active)
O=C(C=CC=Cc1ccc2c(c1)OCO2)N1CCCCC1,max response,CRL-7250,-3.96%
same,max response,HaCat,-2.24%
same,max response,KB-3-1,-6.15%
same,outcome,NIH3T3,inactive
CCCCCCCCCCCCc1ccc(S(=O)(=O)Nc2nncs2)cc1,outcome,CRL-7250,inactive
same,max response,HaCat,-11%
same,outcome,KB-3-1,inactive
same,outcome,NIH3T3,inactive
CC(=O)NC(CS)C(=O)O (stereo not given),max response,CRL-7250,1.57%
same,outcome,HaCat,inactive
same,max response,KB-3-1,-3.44%
same,max response,NIH3T3,-5.75%
C[N+]1(C)[C@@H]2C[C@@H](OC(=O)C(O)(c3cccs3)c3cccs3)C[C@H]1[C@@H]1O[C@@H]12,outcome,CRL-7250,inactive
same,outcome,HaCat,inactive
same,outcome,KB-3-1,inactive
same,max response,NIH3T3,-6.05%
Nc1cccc2c1C(=O)N(C1CCC(=O)NC1=O)C2=O (stereo not given),max response,CRL-7250,1.13%
same,outcome,HaCat,inactive
same,max response,KB-3-1,-7.31%
same,max response,NIH3T3,-1.24%
OCCN1C[C@H](O)[C@@H](O)[C@H](O)[C@@H]1CO,max response,CRL-7250,-0.792%
same,outcome,HaCat,inactive
same,outcome,KB-3-1,inactive
same,max response,NIH3T3,-2.06%
CCn1c(=O)c2c(nc(C=Cc3ccc(OC)c(OC)c3)n2C)n(CC)c1=O,max response,CRL-7250,-2.94%
same,max response,HaCat,-8.26%
same,max response,KB-3-1,9.4%
same,outcome,NIH3T3,inactive
Cn1cc(C[C@@H](N)C(=O)O)c2ccccc21,Potency,CRL-7250,5.75 µM (active)
same,outcome,HaCat,inactive
same,max response,KB-3-1,4.82%
same,max response,NIH3T3,-2.88%
CC(=O)O[C@H]1C[C@@H]2CC[C@H]3[C@H]4C[C@H]([N+]5(C)CCCCC5)[C@@H](OC(C)=O)[C@@]4(C)CC[C@@H]3[C@@]2(C)C[C@H]1N1CCCCC1,max response,CRL-7250,-4.19%
same,max response,HaCat,-11.8%
same,max response,KB-3-1,2.79%
same,max response,NIH3T3,4.95%
Cn1cc(CNCC2CCN(c3ncc(C(=O)NO)cn3)CC2)c2ccccc21,Potency,CRL-7250,0.332 µM (active)
same,Potency,HaCat,0.662 µM (active)
same,Potency,KB-3-1,0.132 µM (active)
same,Potency,NIH3T3,0.526 µM (active)
c1ccc2c(Oc3nc(Nc4ccc(N5CCOCC5)cc4)c4ncn(C5CCCCC5)c4n3)cccc2c1,max response,CRL-7250,-3.84% and 0.807%
same,outcome,HaCat,inactive
same,max response,KB-3-1,8.53%
same,max response,NIH3T3,1.5% and -0.0324%
CC(=O)SCC(Cc1ccccc1)C(=O)NCC(=O)OCc1ccccc1 (stereo not given),max response,CRL-7250,-7.71%
same,outcome,HaCat,inactive
same,max response,KB-3-1,3.33%
same,max response,NIH3T3,-4.22%
Oc1cc2c(cc1O)C1c3ccc(O)c(O)c3OCC1(O)C2 (stereo not given),max response,CRL-7250,1.81%
same,outcome,HaCat,inactive
same,max response,KB-3-1,7.88%
same,outcome,NIH3T3,inactive
C=C1C[C@@]2(O)O[C@@]3(C[C@H]2C(C)C)[C@H](C)CC[C@H]13,max response,CRL-7250,-11.2%
same,outcome,HaCat,inactive
same,outcome,KB-3-1,inactive
same,max response,NIH3T3,2.78%
C#C[C@]1(O)CC[C@@H]2[C@@H]3CCc4cc(O)ccc4[C@H]3CC[C@@]21C,max response,CRL-7250,-14.3%
same,Potency,KB-3-1,20.9 µM (active)
same,max response,NIH3T3,-5.15%
O=C(Nc1cc2cc[nH]c2cn1)c1ccccc1,Potency,CRL-7250,18.7 µM (active)
same,Potency,NIH3T3,13.2 µM (active)
NC(=O)Nc1sc(-c2ccc(F)cc2)cc1C(N)=O,Potency,HEK293,13.2 µM (active)
same,Potency,HaCat,10.5 µM (active)
same,Potency,KB-3-1,9.35 µM (active)
OCCNC1CCCc2c1[nH]c1ccc(-c3ccccc3)cc21 (stereo not given),Potency,HEK293,13.2 µM (active)
same,outcome,HaCat,inactive
same,Potency,KB-3-1,14.6 µM (active)
same,Potency,NIH3T3,16.4 µM (active)
Cn1cc(C2=C(c3c4n(c5ccccc35)CCC(CN)C4)C(=O)NC2=O)c2ccccc21 (stereo not given),Potency,HEK293,13.2 µM (active)
same,Potency,HaCat,37.2 µM (active)
same,Potency,KB-3-1,6.62 µM (active)
same,Potency,NIH3T3,16.6 µM (active)
CC(C)(O)CC[C@@H](O)[C@](C)(O)[C@H]1CC[C@@]2(O)C3=CC(=O)[C@@H]4C[C@@H](O)[C@@H](O)C[C@]4(C)[C@@H]3CC[C@]12C,max response,HEK293,-3.79%
same,max response,HaCat,-11.3%
same,max response,KB-3-1,-6.66%
same,max response,NIH3T3,0.822%
O=S(=O)(O)CCSSCCS(=O)(=O)O,outcome,HEK293,inactive
same,max response,HaCat,-4.2%
same,max response,KB-3-1,4.37%
same,max response,NIH3T3,-4.2%

# Source: PubChem BioAssay (NCATS)
